Inconclusive results are not listed. Active and inactive are the calls of the source. Unless noted, the call rests on the fitted dose curve; in most records, active means well fitted curve in the direction sought with a large enough effect; inconclusive means small, poorly fitted or top-dose-only effect, or another doubt; inactive means no such curve, though single readings can be large; an effect the other way counts as inactive or inconclusive.
Columns and labels:
[1] = S16 Schwann cell PMP22 intronic element beta-lactamase assay (AID 624044; calls by dose curve;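 further: 0% = DMSO and -100% = potassium clavulanate positive control; nearly all actives have a fitted effect of over 15% in size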)
Procedure, shortened: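 Beta-lactamase reporter under a PMP22 intronic regulatory element in stable S16 rat Schwann cells; 24 h compound exposure. 460 nm blue signal normalized between DMSO (0%) and potassium clavulanate, with 535 nm FRET tracking viability; curves classed by r2 and response.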

7G8 = test: qHTS profiling for inhibitors of Plasmodium falciparum proliferation (AID 504749); further: nearly all actives have a fitted effect of over 60% in size; further: potency means the concentration at half of the fitted maximal effect; details: P. falciparum in erythrocytes, SYBR Green DNA, 72 h; series mostly up to 12.8 µM
Procedure, shortened: (§1)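 Each compound contacts P. falciparum-infected red blood cells for 72 h at 37 C; lysis buffer (Tris, EDTA, saponin, Triton X, SYBR Green I) is added and fluorescence measured next morning; values normalized to controls.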

CP203 = test: as above; details: P. falciparum in erythrocytes, SYBR Green DNA, 72 h; series mostly up to 12.8 µM
Procedure, shortened: as §1

CP211 = test: as above; details: P. falciparum in erythrocytes, SYBR Green DNA, 72 h; series mostly up to 12.8 µM
Procedure, shortened: as §1

CP269 = test: as above; details: P. falciparum in erythrocytes, SYBR Green DNA, 72 h; series mostly up to 12.8 µM
Procedure, shortened: as §1

CP291 = test: as above; details: P. falciparum in erythrocytes, SYBR Green DNA, 72 h; series mostly up to 12.8 µM
Procedure, shortened: as §1

CP335 = test: as above; details: P. falciparum in erythrocytes, SYBR Green DNA, 72 h; series mostly up to 12.8 µM
Procedure, shortened: as §1

DIV14 = test: as above; details: P. falciparum in erythrocytes, SYBR Green DNA, 72 h; series mostly up to 12.8 µM
Procedure, shortened: as §1

DIV17 = test: as above; details: P. falciparum in erythrocytes, SYBR Green DNA, 72 h; series mostly up to 12.8 µM
Procedure, shortened: as §1

GB4 = test: as above; details: P. falciparum in erythrocytes, SYBR Green DNA, 72 h; series mostly up to 12.8 µM
Procedure, shortened: as §1

PC26 = test: as above; details: P. falciparum in erythrocytes, SYBR Green DNA, 72 h; series mostly up to 12.8 µM
Procedure, shortened: as §1

CP237 = test: as above; details: P. falciparum in erythrocytes, SYBR Green DNA, 72 h; series mostly up to 12.8 µM
Procedure, shortened: as §1

DFO2036 = test: as above; details: P. falciparum in erythrocytes, SYBR Green DNA, 72 h; series mostly up to 12.8 µM
Procedure, shortened: as §1

ICS = test: as above; details: P. falciparum in erythrocytes, SYBR Green DNA, 72 h; series mostly up to 12.8 µM
Procedure, shortened: as §1

W2 = test: as above; details: P. falciparum in erythrocytes, SYBR Green DNA, 72 h; series mostly up to 12.8 µM
Procedure, shortened: as §1

[2] = molecular target: Cytochrome P450 2D6 (Homo sapiens) (UniProt P10635); test: qHTS Assay for Inhibitors and Substrates of Cytochrome P450 2D6 (AID 891); further: nearly all actives have a fitted effect of over 60% in size; further: potency means the concentration at half of the fitted maximal effect;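 on activity change, negative = inhibition: luciferin methyl ether substrate demethylated by CYP2D6 with NADPH regeneration; on the % scale 0 is the no-effect control and ±100 the full control effect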
Sequence of Cytochrome P450 2D6 (Homo sapiens) (P10635 whole entry, looked up): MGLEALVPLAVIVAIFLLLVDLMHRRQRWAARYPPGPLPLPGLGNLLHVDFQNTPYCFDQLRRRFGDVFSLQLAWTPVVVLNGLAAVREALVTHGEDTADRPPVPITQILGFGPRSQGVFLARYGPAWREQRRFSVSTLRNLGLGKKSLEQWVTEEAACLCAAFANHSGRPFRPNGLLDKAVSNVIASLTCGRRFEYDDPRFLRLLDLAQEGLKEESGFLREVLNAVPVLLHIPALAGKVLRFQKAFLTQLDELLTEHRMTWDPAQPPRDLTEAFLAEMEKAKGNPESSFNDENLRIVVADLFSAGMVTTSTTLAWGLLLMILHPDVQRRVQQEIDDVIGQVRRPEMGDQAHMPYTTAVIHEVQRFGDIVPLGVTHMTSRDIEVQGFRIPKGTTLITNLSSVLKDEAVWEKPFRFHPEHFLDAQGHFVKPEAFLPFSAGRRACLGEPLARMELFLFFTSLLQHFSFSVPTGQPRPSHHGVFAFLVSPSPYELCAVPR
Procedure, shortened: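 Luminescent read-out of luciferin formed by 5 nM human CYP2D6 demethylating 30 uM Luciferin-ME EGE (Km level) over 60 min at room temperature after NADPH regeneration addition. Data normalized to full inhibition by 1.43 uM quinidine.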

[3] = molecular target: Cytochrome P450 2C19 (Homo sapiens) (UniProt P33261); test: qHTS Assay for Inhibitors and Substrates of Cytochrome P450 2C19 (AID 899); further: nearly all actives have a fitted effect of over 60% in size; further: potency means the concentration at half of the fitted maximal effect
Sequence of Cytochrome P450 2C19 (Homo sapiens) (P33261 whole entry, looked up): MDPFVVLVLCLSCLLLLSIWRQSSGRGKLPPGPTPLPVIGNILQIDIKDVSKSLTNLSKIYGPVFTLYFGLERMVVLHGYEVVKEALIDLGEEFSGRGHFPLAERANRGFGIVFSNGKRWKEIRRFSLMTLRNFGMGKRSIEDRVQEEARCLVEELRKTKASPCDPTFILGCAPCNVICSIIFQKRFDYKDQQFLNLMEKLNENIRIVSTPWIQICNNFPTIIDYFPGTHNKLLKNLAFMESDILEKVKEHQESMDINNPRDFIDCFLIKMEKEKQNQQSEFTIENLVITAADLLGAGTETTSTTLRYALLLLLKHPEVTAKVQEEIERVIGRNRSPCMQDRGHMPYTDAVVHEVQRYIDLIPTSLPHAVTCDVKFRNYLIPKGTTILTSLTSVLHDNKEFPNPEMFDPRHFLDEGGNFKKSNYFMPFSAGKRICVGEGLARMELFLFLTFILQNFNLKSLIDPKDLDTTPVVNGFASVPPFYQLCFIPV
Procedure, shortened: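 Luminescent read-out of luciferin formed from Luciferin-H EGE (10uM, equal to KM). Enzyme 5nM in 50mM KPO4; compound added, 10 min at 37C, then NADPH regenerating system for 60 min at 37C. Full inhibition defined by 57uM ketoconazole.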

[4] = molecular target: Cytochrome P450 3A4 (Homo sapiens) (UniProt P08684); test: qHTS Assay for Inhibitors and Substrates of Cytochrome P450 3A4 (AID 884); further: nearly all actives have a fitted effect of over 50% in size; further: potency means the concentration at half of the fitted maximal effect; on activity change, negative = inhibition: on the % scale 0 is the no-effect control and ±100 the full control effect
Sequence of Cytochrome P450 3A4 (Homo sapiens) (P08684 whole entry, looked up): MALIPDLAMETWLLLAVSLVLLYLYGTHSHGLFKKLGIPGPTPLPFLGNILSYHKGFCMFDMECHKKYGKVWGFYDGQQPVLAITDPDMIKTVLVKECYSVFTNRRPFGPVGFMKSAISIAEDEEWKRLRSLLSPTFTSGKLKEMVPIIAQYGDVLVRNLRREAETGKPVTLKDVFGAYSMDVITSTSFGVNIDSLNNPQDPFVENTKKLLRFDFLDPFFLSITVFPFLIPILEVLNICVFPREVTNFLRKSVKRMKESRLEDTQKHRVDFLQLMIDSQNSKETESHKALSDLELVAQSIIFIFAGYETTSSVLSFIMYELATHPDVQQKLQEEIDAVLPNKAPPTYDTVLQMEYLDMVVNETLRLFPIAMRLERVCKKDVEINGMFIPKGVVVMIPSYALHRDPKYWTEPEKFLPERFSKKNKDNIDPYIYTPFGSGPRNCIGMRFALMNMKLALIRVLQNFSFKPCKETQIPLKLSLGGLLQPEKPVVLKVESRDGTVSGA
Procedure, shortened: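 Luminescent readout of luciferin produced by CYP3A4 (20 nM) dealkylation of Luciferin-PPXE, 25 uM (its KM). NADPH-driven reaction ran 60 min at RT after 10 min compound preincubation; data scaled to 57 uM ketoconazole as 100% inhibition.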

[5] = molecular target: Cytochrome P450 3A4 (Homo sapiens) (UniProt P08684); test: qHTS Assay for Activators of Cytochrome P450 3A4 (AID 885); further: nearly all actives have a fitted effect of over 65% in size
Procedure, shortened: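 CYP3A4 activity: Luciferin-PPXE O-dealkylation, 25uM substrate, 200mM KPO4, RT throughout. Read-out is luciferase luminescence; higher values reflect activation.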

[6] = molecular target: Cytochrome P450 2C9 (Homo sapiens) (UniProt P11712); test: qHTS Assay for Inhibitors and Substrates of Cytochrome P450 2C9 (AID 883); further: nearly all actives have a fitted effect of over 60% in size; further: potency means the concentration at half of the fitted maximal effect; on activity change, negative = inhibition: on the % scale 0 is the no-effect control and ±100 the full control effect
Sequence of Cytochrome P450 2C9 (Homo sapiens) (P11712 whole entry, looked up): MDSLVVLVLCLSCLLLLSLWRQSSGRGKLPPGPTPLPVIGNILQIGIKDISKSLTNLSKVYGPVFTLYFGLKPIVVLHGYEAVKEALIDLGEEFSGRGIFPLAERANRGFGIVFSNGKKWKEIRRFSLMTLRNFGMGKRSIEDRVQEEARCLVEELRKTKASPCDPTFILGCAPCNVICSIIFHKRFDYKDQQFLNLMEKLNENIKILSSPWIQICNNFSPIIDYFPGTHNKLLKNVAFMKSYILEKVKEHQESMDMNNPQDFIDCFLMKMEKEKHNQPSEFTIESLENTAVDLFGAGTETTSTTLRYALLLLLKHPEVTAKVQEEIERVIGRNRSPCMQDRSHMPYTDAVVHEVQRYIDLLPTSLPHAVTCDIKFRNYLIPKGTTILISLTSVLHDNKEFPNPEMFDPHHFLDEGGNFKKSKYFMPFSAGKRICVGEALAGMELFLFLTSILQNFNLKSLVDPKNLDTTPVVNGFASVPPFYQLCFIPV
Procedure, shortened: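 10nM CYP2C9 + 100uM Luciferin-H (=KM), 25mM KPO4; cpd 10 min 37C; NADPH regen, 60 min 37C; stop/detect with P450 Glo-Buffer 20 min; luminescence. Norm. to 57uM sulphaphenazole as full inhibition.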

O=C1O[C@H](CN2CCOCC2)CN1/N=C\c1ccc([N+](=O)[O-])o1
active: Potency (7G8) 3550 nM
inactive: Potency [1] | Potency (CP203) | Potency (CP211) | Potency (CP269) | Potency (CP291) | Potency (CP335) | Potency (DIV14) | Potency (DIV17) | Potency (GB4) | Potency (PC26)

C[N+]12CCC(CC1)[C@@H](OC(=O)C(O)(c1ccccc1)c1ccccc1)C2
inactive: Potency (7G8) | Potency (CP237) | Potency (CP269) | Potency (CP335) | Potency (DFO2036) | Potency (ICS) | Potency (W2)

CC[N+](CC)(CC)CC[C@](O)(c1ccccc1)C1CCCCC1
active: Potency [2] 20 nM
inactive: Potency [1] | Potency (7G8) | Potency (CP203) | Potency (CP211) | Potency (CP237) | Potency (CP269) | Potency (CP335) | Potency (DFO2036) | Potency (DIV17) | Potency (GB4)

C#C[C@@]1(O)CC[C@@H]2[C@@H]3CCC4=C(CCC(=O)C4)[C@H]3CC[C@]21C
inactive: Potency [1]
active: Potency [3] 63.1 nM

COc1ccc(C[C@@](C)(N)C(=O)O)cc1OC
inactive: Potency [1] | Potency (7G8) | Potency (CP203) | Potency (CP211) | Potency (CP237) | Potency (CP269) | Potency (CP291) | Potency (DFO2036) | Potency (DIV14) | Potency (DIV17) | Potency (GB4) | Potency (ICS) | Potency (PC26) | Potency (W2)

CC(=O)O[C@]1(C(C)=O)CC[C@@H]2[C@@H]3C=C(C)C4=CC(=O)CC[C@@]4(C)[C@H]3CC[C@]21C
inactive: Potency [4] | Potency [1] | Potency (CP203) | Potency (CP211) | Potency (CP237) | Potency (CP269) | Potency (CP291) | Potency (CP335) | Potency (DFO2036) | Potency (DIV14) | Potency (DIV17) | Potency (GB4) | Potency (W2)

CC(=O)[C@@]1(O)CC[C@H]2[C@H]3C[C@@H](C)C4=CC(=O)C=C[C@]4(C)[C@@]3(F)[C@@H](O)C[C@]21C
inactive: Potency [5] | Potency [1] | Potency (CP203) | Potency (CP211) | Potency (CP237) | Potency (CP269) | Potency (CP291) | Potency (CP335) | Potency (DFO2036) | Potency (DIV14) | Potency (DIV17) | Potency (GB4)

NS(=O)(=O)c1cc2c(cc1Cl)N[C@@H](CC1CCCC1)NS2(=O)=O
inactive: Potency [6] | Potency (7G8) | Potency (CP203) | Potency (CP211) | Potency (CP237) | Potency (CP269) | Potency (CP291) | Potency (CP335) | Potency (DFO2036) | Potency (DIV14) | Potency (DIV17) | Potency (GB4) | Potency (ICS) | Potency (PC26) | Potency (W2)

C/C(=C(/CCO)SSC[C@@H]1CCCO1)N(C=O)Cc1cnc(C)nc1N
inactive: Potency [5]

Cc1noc(C)c1-c1nc(Nc2ccncc2)c2ccccc2n1
inactive: Potency [5]
active: Potency [4] 316 nM

CC(C)(C)CC(C)(C)c1ccc(OCOCCOCCO)c(Cc2cc(C(C)(C)CC(C)(C)C)cc(Cc3cc(C(C)(C)CC(C)(C)C)ccc3OCOCCOCCO)c2OCOCCOCCO)c1
inactive: Potency [5]

COc1ccc2c3c([nH]c2c1)[C@@H]1C[C@@H]2[C@@H](C[C@H](O)[C@H](OC)[C@H]2C(=O)O)CN1CC3
inactive: Potency [6]

CC(C)(N=NC(C)(C)C(=N)N)C(=N)N
inactive: Potency [5] | activity change, negative = inhibition [2] 23.6% [at 11.4 µM]

Cc1onc(-c2c(Cl)cccc2Cl)c1C(=O)N[C@H]1C(=O)N2[C@H]1SC(C)(C)[C@H]2C(=O)O
inactive: Potency [6] | Potency [4] | Potency [2] | Potency [3]

CC1(C)O[C@@H]2C[C@H]3[C@H]4C[C@H](F)C5=CC(=O)CC[C@]5(C)[C@@H]4[C@H](O)C[C@]3(C)[C@]2(C(=O)CO)O1
inactive: Potency [1] | Potency (CP203) | Potency (CP211) | Potency (CP237) | Potency (CP269) | Potency (CP291) | Potency (CP335) | Potency (DIV14) | Potency (DIV17) | Potency (GB4) | Potency (ICS) | Potency (PC26) | Potency (W2)

CCC[C@H]1C[C@H](C(=O)N[C@H]([C@@H]2O[C@H](SC)[C@@H](O)[C@H](O)[C@@H]2O)[C@H](C)O)N(C)C1
inactive: Potency [6]

C[C@@]12CC[C@@H]3c4ccc(O)cc4CC[C@H]3[C@H]1C[C@@H](O)[C@H]2O
inactive: Potency [6]

N#Cc1cccc(-c2cncnc2-n2ccnc2)c1
inactive: Potency [5]
active: Potency [4] 2510 nM

O=C(/C=C\c1ccc(O)c(O)c1)O[C@@H]1C[C@](O)(C(=O)O)C[C@@H](O)[C@@H]1O
inactive: Potency [6]

C[N+]1(C)C[C@@H](O)C[C@@H]1C(=O)[O-]
inactive: Potency [3]

C#C[C@]1(O)CC[C@@H]2[C@H]3CCc4cc(OC)ccc4[C@@H]3CC[C@@]21C
inactive: Potency [5]

O=C(NC[C@@H](O)CO)c1c(I)c(C(=O)NC[C@@H](O)CO)c(I)c(N(CCO)C(=O)CO)c1I
inactive: Potency [1] | Potency (7G8) | Potency (CP203) | Potency (CP211) | Potency (CP237) | Potency (CP269) | Potency (CP291) | Potency (CP335) | Potency (DIV14) | Potency (DIV17) | Potency (GB4) | Potency (ICS) | Potency (PC26) | Potency (W2)

C=CCSC[C@@H]1Nc2cc(Cl)c(S(N)(=O)=O)cc2S(=O)(=O)N1
inactive: Potency [6]

Nc1ccccc1S(N)(=O)=O
inactive: Potency [6]

CC(=O)[C@@H]1CC[C@@H]2[C@@H]3C[C@H](C)C4=CC(=O)CC[C@@]4(C)[C@H]3[C@H](O)C[C@]21C
inactive: Potency [5] | Potency [1] | Potency (CP203) | Potency (CP211) | Potency (CP237) | Potency (CP269) | Potency (CP291) | Potency (CP335) | Potency (DFO2036) | Potency (DIV14) | Potency (DIV17) | Potency (GB4) | Potency (PC26)
active: Potency [6] 398 nM
